Consider 19 compounds from the antibiotic and cytotoxicity screens of Wong et al. (2023).

The campaign covered roughly 39,000 compounds. About 1,500 (3.8%) were called active. This excerpt belongs to a sample that is enriched for actives.

This assay concerns HSkMC (human skeletal muscle cells). The assay is described as follows: cytotoxicity call (relative viability < 0.9). To be noted: 10 µM.
With `O=C(CN1CCOCC1)NCC[C@H]1CC[C@@H](NC(=O)Nc2ccccc2)[C@H](CO)O1`, the cytotoxicity call was “inactive”.

As for `C[C@H]1CN([C@@H](C)CO)C(=O)c2cc(NS(=O)(=O)c3ccc(Cl)cc3)ccc2O[C@@H]1CN(C)Cc1ccc(Oc2ccccc2)cc1`, the cytotoxicity call was “active”.

Consider `COc1ccc(NC(=O)N(C)C[C@H]2Oc3c(NC(=O)C4CC4)cccc3C(=O)N([C@@H](C)CO)C[C@@H]2C)cc1`, for which the cytotoxicity call was “inactive”.

For the compound `C[C@@H]1CN([C@H](C)CO)C(=O)c2cc(NC(=O)NC3CCCCC3)ccc2O[C@@H]1CN(C)Cc1ccc(C(F)(F)F)cc1`, the cytotoxicity call is “inactive”.

On to `C[C@@H]1CN([C@H](C)CO)C(=O)c2cc(NS(=O)(=O)c3ccc(F)cc3)ccc2O[C@@H](C)CCCCO[C@H]1CN(C)Cc1ccc(Cl)c(Cl)c1`, for which the cytotoxicity call was “inactive”.

With `CCC(C)C1OC2(CCC1C)CC1CC(CC=C(C)C(OC3CC(OC)C(OC4CC(OC)C(O)C(C)O4)C(C)O3)C(C)C=CC=C3COC4C(O)C(C)=CC(C(=O)O1)C34O)O2` (centres undefined), the cytotoxicity call was “inactive”.

As for `C[C@@H]1CN([C@@H](C)CO)C(=O)Cc2cc(NS(=O)(=O)c3cn(C)cn3)ccc2O[C@H]1CN(C)C(=O)Nc1ccccc1`, the cytotoxicity call was “inactive”.

As to `C[C@@H]1CN([C@H](C)CO)C(=O)c2cc(NC(=O)Nc3cccc4ccccc34)ccc2O[C@@H](C)CCCCO[C@@H]1CN(C)Cc1ccc2c(c1)OCO2`, the cytotoxicity call was “active”.

As for `CO[C@H]1CN(C)C(=O)c2cc(NS(=O)(=O)CC(F)(F)F)ccc2OC[C@@H](C)N(C(=O)NC(C)C)C[C@@H]1C`, the cytotoxicity call was “inactive”.

Consider `CCCC#Cc1ccc2c(c1)O[C@@H](CN(C)Cc1ccc3c(c1)OCO3)[C@H](C)CN([C@H](C)CO)S2(=O)=O`, for which the cytotoxicity call was “inactive”.

As for `C[C@@H]1CN([C@@H](C)CO)C(=O)c2cccc(NC(=O)Nc3ccccc3)c2O[C@@H]1CN(C)C(=O)Nc1cccc2ccccc12`, the cytotoxicity call is “active”.

For the compound `CC(C)C[C@H](NP(=O)(O)O[C@H]1O[C@@H](C)[C@@H](O)[C@@H](O)[C@@H]1O)C(=O)N[C@H](Cc1c[nH]c2ccccc12)C(=O)O`, the cytotoxicity call is “inactive”.

`CN(CC(=O)O)C1CCCC1`: the cytotoxicity call was “inactive”.

In the case of `COc1ccc(S(=O)(=O)N(C)C[C@H]2OCCCC[C@@H](C)Oc3ccc(NC(=O)c4ccccc4)cc3C(=O)N([C@H](C)CO)C[C@@H]2C)cc1`, the cytotoxicity call is “inactive”.

In the case of `CCS(=O)(=O)NCC[C@H]1CC[C@H](NC(=O)C2CC2)[C@@H](CO)O1`, the cytotoxicity call was “inactive”.

On to `CCS(=O)(=O)N1C[C@]2(CN(C2)C(=O)c2ccc3c(c2)OCO3)c2c(n(c3cc(ccc23)OC)C)[C@@H]1CO`, for which the cytotoxicity call was “inactive”.

`CO/N=C1\C[C@]2(C[C@@H]3C[C@@H](C/C=C(\C)C[C@@H](C)/C=C/C=C4\CO[C@@H]5[C@H](O)C(C)=C[C@@H](C(=O)O3)[C@]45O)O2)O[C@H](/C(C)=C/C(C)C)[C@H]1C`: the cytotoxicity call is “active”.

Consider `CC12CC3(C)CC(C)(C1)CC(C/N=C/c1ccc(O)cc1)(C2)C3`, for which the cytotoxicity call was “inactive”.

`CCCCCCCCCC(=O)N[C@@H](Cc1c[nH]c2ccccc12)C(=O)N[C@H](CC(N)=O)C(=O)N[C@@H](CC(=O)O)C(=O)N[C@@H]1C(=O)NCC(=O)N[C@@H](CCCN)C(=O)N[C@@H](CC(=O)O)C(=O)N[C@H](C)C(=O)N[C@@H](CC(=O)O)C(=O)NCC(=O)N[C@H](CO)C(=O)N[C@@H]([C@H](C)CC(=O)O)C(=O)N[C@@H](CC(=O)c2ccccc2N)C(=O)O[C@@H]1C`: the cytotoxicity call is “inactive”.
